# Experimental data as given in PubChem BioAssay.
# Active and inactive are the calls of the source. No stated cut-off is given here; in the data, active means inhibition above about 30%; inactive means the rest.
# Test system: transactivating tegument protein VP16 (Human herpesvirus 1), Gal4-VP16 luciferase reporter
# Assay: repression of VP16-driven luciferase reporter – cell-based, luminescence, high throughput, counter-screen for SRC3 inhibitor project (AID 588794)
# Settings: mammalian cells, at 3.6 µM, stronger effect = higher value
row,SMILES,inhibition
1,CC(C)[C@H]1C(=O)O[C@H](C(C)C)C(=O)N(C)[C@@H](C(C)C)C(=O)O[C@H](C(C)C)C(=O)N(C)[C@@H](C(C)C)C(=O)O[C@H](C(C)C)C(=O)N1C,86.1% (active)
2,Cc1cccc(C)c1-n1nnnc1C(CCc1ccccc1)N1CCC(n2c(=O)[nH]c3ccccc32)CC1 (configuration not stated),49.2% (active)
3,CNC(=O)c1cccn(Cc2cccc(C(F)(F)F)c2)c1=O,-23.9% (inactive)
4,CCN(CCCl)c1cc(CN(C)C)cc(NC(=O)c2ccc(C(=O)Nc3cc(CN(C)C)cc(N(CC)CCCl)c3)cc2)c1,92% (active)
5,CC/C(=N\Nc1ccccc1)c1c(O)[nH]c(=O)[nH]c1=O,20.4% (inactive)
6,N#CC(C#N)=NNc1ccc(-n2ccc(C(F)(F)F)n2)cc1,52.6% (active)
7,CNC(=O)c1cccn(Cc2cc(C(F)(F)F)cc(C(F)(F)F)c2)c1=O,11% (inactive)
8,C=C1C(=O)[C@@]23C[C@H]4[C@@H]5[C@@]6(C)CCC[C@@]57[C@@H]2[C@@H](O)[C@@H]1C[C@H]3[C@H]7N4C6,22% (inactive)
9,CCCCCCCn1c(=O)c(C(=O)Nc2cnccn2)c(O)c2ccccc21,-5.22% (inactive)
10,COc1cccc(C(c2nnnn2-c2ccc3c(c2)OCCO3)N2CCC(n3c(=O)[nH]c4ccccc43)CC2)c1OC (configuration not stated),35.9% (active)
11,CCCCn1c(O)c(C(C)=Nc2ccc(C(=O)O)cc2)c(=O)[nH]c1=O,12.1% (inactive)
12,CCCCNS(=O)(=O)c1ccc(OCC(=O)N2CCN(Cc3ccc4c(c3)OCO4)CC2)cc1,26.6% (inactive)
